Screening results: PubChem BioAssay, Broad Institute
Shn3 inh set2: inhibitors of Schnurri-3 3'UTR reporter in osteoblasts | Clone20 osteoblast Shn3 3'UTR firefly luciferase, 24 h | inhibition, % at 12.5 µM | 360,000 compounds, 0.52% hits;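 active = mean inhibition of at least 75% with every replicate also reaching 75%; inconclusive = mean inhibition at least 75% but some replicate below; inactive = mean inhibition below 75%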
NSD2 HMT inh: blocks human histone methyltransferase NSD2; O96028; NSD2 peptide methylation, AlphaScreen, 120 min; inhibition, % at 12.5 µM; 310,000 compounds, 0.54% hits; AID 743445; in the data active = inhibition above about 50%
Glyco luc inh: N-linked glycosylation inhibition; D54 ERlucT glycosylation luciferase reporter, 24 h; percent of 100 nM tunicamycin response; reporter increase, % at 12.5 µM; 360,000 compounds, 0.23% hits; AID 588692;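 active = mean luciferase reporter signal, scaled so untreated is 0 and the glycosylation-blocking control 100, at or above a set limit in every replicate; inconclusive = mean reaches the limit but not every replicate does; inactive = mean below the limit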;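 note: luciferase carries N-glycosylation sites so blocking glycosylation raises the light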
PAX8 reporter: lowers PAX8-driven luciferase in RMG-I cells. AID 652154. RMG-I TPO-luciferase reporter, SteadyGlo, 24 h. 360,000 compounds, 1.2% hits. inhibition, % at 12.6 µM;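 active = mean replicate inhibition at least 60% with every replicate also reaching 60%; inconclusive = only one of the two criteria is met; inactive = mean below 60% and not all replicates reaching 60%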;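 note: luciferase light reporting Pax8 driven TPO promoter activity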
Env fusion inh: inhibitors of HIV Env-mediated cell fusion | HeLa-JRFL Env/CEM21 cell fusion, luciferase | inhibition, % at 12.3 µM | 360,000 compounds, 1.1% hits | AID 651610;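 active = mean replicate inhibition score of at least 50 and every replicate individually at or above 50; inconclusive = only one of the two criteria met; inactive = mean below 50 and not all replicates reaching 50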
EBV LMP1 NFkB: Epstein-Barr LMP1 NF-kappaB reporter inhibition | LMP1-induced NF-kappaB luciferase reporter cells, luminescence | inhibition, % at 12.5 µM | 350,000 compounds, 0.69% hits; in the data active = inhibition above about 41%; inconclusive = no clear call, values can overlap the other calls
Hits are given with their value; 0 = inactive; ? = inconclusive; - = not tested or not shown. An excerpt weighted towards active compounds, which were near 2.8% of everything screened.

SMILES	Shn3 inh set2	NSD2 HMT inh	Glyco luc inh	PAX8 reporter	Env fusion inh	EBV LMP1 NFkB
CC1=C(O)C(=O)C=C2C1=CC=C1C2(C)CCC2(C)C3CC(C)(C(=O)O)CCC3(C)CCC12C (stereo unspecified)	95	0	0	119	0	88
C[C@]12CCC3C(CC[C@H]4C[C@H](O)CC[C@]34C)C1CCC2=O (stereo partly specified)	86	0	0	0	0	0
COC(=O)[C@H]1[C@H](CO)[C@H]2Cn3c(ccc(-c4ccccc4OC)c3=O)[C@@H]1N2Cc1ccccc1	-	-	-	-	0	-
N#Cc1cccc(-c2ccc([C@@H]3[C@@H](CO)N4CCCCN(C(=O)Cc5ccncc5)C[C@@H]34)cc2)c1	-	-	-	0	-	-
Cc1ccc(-c2cc(-c3ccc(C)cc3)[n+](-c3ccccc3)c(-c3ccc(C)cc3)c2)cc1	94	-	0	-	-	45
O=C(Cc1cccnc1)N1CCCCN2[C@H](CO)[C@H](c3ccc(/C=C/c4ccccc4)cc3)[C@@H]2C1	-	-	-	0	-	-
C[C@@H]1CN([C@@H](C)CO)C(=O)c2c(c3ccccc3n2C)-c2ccccc2CO[C@@H]1CN(C)C(=O)Oc1ccccc1	-	-	-	0	-	-
COC(=O)[C@@H]1[C@@H](CO)[C@@H]2Cn3c(cccc3=O)[C@H]1N2C(=O)C1CC1	-	-	-	-	0	-
COC(=O)[C@@H]1C[C@H]1[C@@H](NP(=O)(c1ccccc1)c1ccccc1)c1ccccc1	0	-	32	0	0	0
CCOc1ccc(-c2c(C)n(-c3ccc(OCC)cc3)c3[n+]2CCCCC3)cc1	88	0	0	87	0	0
CCN(CCNc1ccc([N+](=O)[O-])c2cccnc12)S(=O)(=O)c1ccc(Cl)cc1	0	0	0	-	81	0
COCC#Cc1ccc([C@H]2[C@H](CO)N3CCCCN(C(=O)Cc4ccccn4)C[C@@H]23)cc1	-	-	-	0	-	-
Cc1ccc(-c2cc(-c3ccc(C)cc3)[n+](-c3ccc(C(=O)[O-])cc3)c(-c3ccc(C)cc3)c2)cc1	0	-	0	0	0	0
C[n+]1c(-c2ccccc2)cc(-c2ccc(Cl)cc2)cc1-c1ccccc1	0	0	0	?	0	0
CCOC(=O)c1cccc(-[n+]2c(-c3ccccc3)cc(-c3ccccc3)cc2-c2ccccc2)c1	0	-	0	89	?	0
O=C1NC(=S)NC(=O)C1=Cc1cccc2cc3ccccc3cc12	99	0	0	0	0	0
Cc1ccc(-c2cc(-c3ccccc3)cc(-c3ccccc3)[n+]2-c2ccccc2)cc1	98	-	0	95	0	0
CCOC(=O)c1ccc(-[n+]2c(-c3ccccc3)cc(-c3ccccc3)cc2-c2ccccc2)cc1	-	-	-	-	-	0
C[C@@H]1O[C@@H](O[C@H]2C[C@@H](O)[C@]3(CO)[C@H]4[C@H](O)C[C@]5(C)[C@@H](C6=CC(=O)OC6)CC[C@]5(O)[C@@H]4CC[C@]3(O)C2)[C@H](O)[C@H](O)[C@H]1O	0	-	0	-	-	80
CN(C)c1ccc(-[n+]2c(-c3ccccc3)cc(-c3ccccc3)cc2-c2ccccc2)cc1	94	0	0	88	94	0
O=c1cccc2n1CC1CC2CN(c2nc(N3CCCCC3)nc(N3CCCCC3)n2)C1 (stereo unspecified)	0	0	0	0	82	0
CCCC#Cc1ccc([C@H]2[C@@H](CO)N3CCCCN(C(=O)Cc4ccccn4)C[C@H]23)cc1	-	-	-	0	-	-
C=C(C)[C@@]12OC3(c4ccccc4)O[C@@H]1C1[C@@H]4O[C@]4(CO)[C@@H](O)[C@]4(O)C(=O)C(C)=C[C@H]4[C@@]1(O3)[C@H](C)[C@H]2OC(=O)/C=C/C=C/c1ccccc1 (stereo partly specified)	0	-	53	-	-	0
Cn1ncnc2c(=O)n(C)c(=O)nc1-2	97	0	0	-	-	90
O=C(Cc1ccncc1)N1CCCCN2[C@H](CO)[C@@H](c3ccc(-c4ccncc4)cc3)[C@H]2C1	-	-	-	0	-	-
SMILES	Shn3 inh set2	NSD2 HMT inh	Glyco luc inh	PAX8 reporter	Env fusion inh	EBV LMP1 NFkB
Clc1cccc(N2Cc3cc(-c4ccccc4)ccc3-n3nncc3C2)c1	0	-	40	0	0	-
N[C@@H](Cc1ccc(N(CCCl)CCCl)cc1)C(=O)O	0	-	0	0	0	50
COC(=O)[C@H]1[C@H](CO)[C@H]2Cn3c(ccc(-c4cccc(C(=O)N(C)C)c4)c3=O)[C@@H]1N2C(=O)NC(C)C	-	-	-	0	-	-
Cc1cccc(C)c1NC(=O)c1cccn(Cc2ccc3c(c2)OC(F)(F)O3)c1=O	0	0	0	-	67	0
O=C(Nc1ccc(C(F)(F)F)cc1)c1cccn(Cc2ccc3c(c2)OC(F)(F)O3)c1=O	0	0	0	0	106	0
Cc1cc(-c2ccccc2)cc(C)[n+]1Cc1ccccc1	0	-	0	0	0	0
O=C(N/N=C/C1C(=O)NC(=S)N(c2ccccc2)C1=O)c1cc(Br)c(O)c(Br)c1 (stereo unspecified)	0	0	0	0	0	52
CSc1cccc(NP2(=O)OCC(C)([N+](=O)[O-])CO2)c1 (stereo unspecified)	0	0	0	0	-	62
COC(=O)[C@H]1[C@H](CO)[C@H]2Cn3c(ccc(C4=CCCCC4)c3=O)[C@@H]1N2Cc1ccccc1OC	-	-	-	0	-	-
CNC(=O)c1cccn(Cc2ccc(C(F)(F)F)cc2)c1=O	0	0	34	0	0	0
O=C(Cc1ccccn1)N1CCCCN2[C@H](C1)[C@@H](c1ccc(-c3ccccc3)cc1)[C@@H]2CO	-	-	-	0	-	-
COC(=O)[C@H]1[C@H](CO)[C@H]2Cn3c(ccc(-c4cccc(OC)c4)c3=O)[C@@H]1N2C(=O)c1ccccc1F	-	-	-	0	-	-
CCCNC(=O)N1[C@@H]2Cn3c(ccc(-c4cccc(C(=O)N(C)C)c4)c3=O)[C@H]1[C@@H](C(=O)O)[C@@H]2CO	-	-	-	0	-	-
c1ccc(-c2cc(-c3ccccc3)[n+](-c3ccccc3)c(-c3ccccc3)c2)cc1	0	0	0	96	80	0
